Rows were chosen to be rich in hits. Some 12% of all compounds tested hit in one or more screens of this group.
BAZ2B inh: inhibitors of human BAZ2B bromodomain. Q9UIF8. AlphaScreen BAZ2B-H3K14Ac peptide displacement. Potency, µM (highest dose often 114 µM), for inactives: at the top dose activity change, negative = inhibition, most hits filed as inhibitors. 360,000 tested, 4.4% active. AID 504333; further: potency means the concentration at half of the fitted maximal effect; on the % scale 0 is the no-effect control and ±100 the full control effect; nearly all actives have a fitted effect of over 60% in size
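BAZ2B (50 nM) with biotin-H3(5-23)K14Ac peptide (50 nM) in PBS pH 7.4, 0.01% Tween-20, preformed 30 min, then compound 30 min at room temperature; top concentration 110uM. AlphaScreen streptavidin donor/nickel chelate acceptor beads (10 ug/mL final), 20 min dark, signal read.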
PLK1 PBD block: inhibitors of human PLK1 polo-box domain binding; 360,000 tested, 2.8% active; Potency, µM, without a hit: max response, negative = inhibition, usual class: inhibitors; P53350; Plk1 PBD binding of FITC phosphopeptide, fluorescence polarization; further: potency means the concentration at half of the fitted maximal effect; series mostly up to about 57 µM; on the % scale 0 is the no-effect control and ±100 the full control effect; nearly all actives have a fitted effect of over 65% in size
Target sequence (P53350 whole entry, looked up, the tested form may be a part): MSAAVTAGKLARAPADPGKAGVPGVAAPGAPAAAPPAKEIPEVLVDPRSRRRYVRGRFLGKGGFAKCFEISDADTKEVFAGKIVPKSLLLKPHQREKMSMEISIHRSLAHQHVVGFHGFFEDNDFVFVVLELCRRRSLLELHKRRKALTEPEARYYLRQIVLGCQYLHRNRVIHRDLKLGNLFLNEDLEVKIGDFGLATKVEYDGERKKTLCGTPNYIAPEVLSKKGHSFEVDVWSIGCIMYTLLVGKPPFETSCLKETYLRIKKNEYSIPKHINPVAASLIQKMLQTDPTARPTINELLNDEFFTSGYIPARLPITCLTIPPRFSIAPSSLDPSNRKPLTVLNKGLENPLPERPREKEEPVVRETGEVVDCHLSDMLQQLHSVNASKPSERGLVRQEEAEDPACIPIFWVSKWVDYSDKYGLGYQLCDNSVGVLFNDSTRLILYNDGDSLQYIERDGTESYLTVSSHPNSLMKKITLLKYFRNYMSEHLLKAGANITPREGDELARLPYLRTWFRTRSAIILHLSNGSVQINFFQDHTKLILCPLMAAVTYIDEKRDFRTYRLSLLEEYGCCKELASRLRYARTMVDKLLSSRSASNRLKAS
G9a block: inhibitors of human histone lysine methyltransferase G9a. Q96KQ7. G9a H3K9 monomethylation, AlphaScreen, 2 h. Potency, µM (top dose mostly 102 µM), for inactives: at the top dose activity, negative = inhibition, actives largely listed as inhibitors. 350,000 tested, 8.8% active. AID 504332; further: potency means the concentration at half of the fitted maximal effect; on the % scale 0 is the no-effect control and ±100 the full control effect; nearly all actives have a fitted effect of over 75% in size
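Readings reflect AlphaScreen signal from monomethyl-H3K9 antibody detection. HMT at 20 nM; substrate b-H3K9 500 nM; cofactor SAM 20 uM; 2 h RT reaction; compounds tested as titrations in qHTS with 15 min preincubation.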
HP1b chromo inh: HP1-beta chromodomain-methylated histone interaction inhibition; AlphaScreen HP1-beta / biotin-H3K9me3 peptide binding; 390,000 tested, 0.56% active; Potency, µM (titrated, usually from 114 µM), inactives show top-dose activity change, negative = inhibition, hits mostly inhibitors; P83916; further: potency means the concentration at half of the fitted maximal effect; nearly all actives have a fitted effect of over 70% in size
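AlphaScreen: HP1-beta (50 nM) preformed 30 min with biotin-H3(1-18)K9me3 peptide (50 nM) in PBS pH 7.4, 0.01% Tween-20. Compound added for 30 min at RT, then streptavidin donor/nickel chelate acceptor beads (10 ug/mL) for 30 min.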
PI5P4Ka inh: blocks human PI5P4K alpha kinase activity; max response, %; PI5P4Kalpha enzyme, ADP-Glo luminescence, 60 min; active compounds read low; P48426; AID 652105; 330,000 tested, 1.2% active; active means max response of -50% or lower; inconclusive means between -30% and -50%; inactive means -30% or higher; further: value at the top dose of about 77 µM; on the % scale 0 is the no-effect control and ±100 the full control effect
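Compounds were pin-transferred onto PI5P4Kalpha and substrate in HEPES pH 7.4 buffer with EGTA, CHAPS and 5% DMSO. ATP (5 microM final) started the reaction, which ran 60 minutes at room temperature before ADP-Glo detection.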
JMJD2A Tudor: inhibitors of human JMJD2A Tudor domain; O75164; AlphaScreen JMJD2A-Tudor / H3K4me3 peptide binding; Potency, µM (top dose mostly 114 µM), without a hit: top-dose activity change, negative = inhibition, most hits filed as inhibitors; 390,000 tested, 4.4% active; AID 504339; further: potency means the concentration at half of the fitted maximal effect; on the % scale 0 is the no-effect control and ±100 the full control effect; nearly all actives have a fitted effect of over 50% in size
* marks the source's active call; other numbers are inactive results; ? = inconclusive; nt = no result given; [ ] = remark or other dose. Unless noted, the call rests on the fitted dose curve; in most records, active means well fitted curve in the direction sought with a large enough effect; inconclusive means small, poorly fitted or top-dose-only effect, or another doubt; inactive means no such curve, though single readings can be large; an effect the other way counts as inactive or inconclusive.

SMILES	BAZ2B inh	PLK1 PBD block	G9a block	HP1b chromo inh	PI5P4Ka inh	JMJD2A Tudor
Cc1ccc(S(=O)(=O)c2nnn3c2nc(N2CCCC(C)C2)c2cc(Cl)ccc23)cc1C (stereo not given)	-3.6%	nt	8.8%[59 µM]	21.8%	nt	4.0%
COc1cccc2oc(-c3ccco3)cc(=O)c12	-1.9%	21.2µM*	5.62µM*	41.0%	-1.0	-7.6%
Clc1nc(Oc2ccccc2)nc(-c2cn(-c3ccccc3)c3ccccc23)n1	?	-15.1%	39.8µM*	29.7%	-10.5	?
COC(=O)C1(C(=O)OC)c2ccccc2N(S(=O)(=O)c2ccc(C)cc2)C1CC(=O)c1ccccc1 (stereo not given)	nt	3.1%	nt	nt	3.9	nt
N#C/C(=C/c1ccc(N2CCCCC2)o1)c1cccc(F)c1	39.8µM*	-8.7%	2.51µM*	?	nt	44.7µM*
COc1ccc(CN(CC2CCCO2)S(=O)(=O)c2ccc(C(=O)O)cc2)cc1OC (stereo not given)	-6.1%	2.2%	56.2µM*	45.1%	nt	-7.5%
COc1cc(C2C(C(=O)c3ccco3)=C(O)C(=O)N2CCc2ccccc2)ccc1O (stereo not given)	?	-3.5%	39.8µM*	16.3%	-1.3	?
CNS(=O)(=O)c1cccc(C(=O)OCC(=O)c2ccc3c(c2)OCCO3)c1	-28.7%	-24.0%	?	-15.5%	-18.6	-32.0%
COC(=O)c1c(-c2cccs2)csc1NC(=O)c1cccnc1	31.2%	-4.6%	7.6%[59 µM]	102.5%	-1.6	18.4%
CCCCCCCCN1C(=O)[C@H](CC(=O)NCCCN2CCCC2=O)C[C@@]2(C(=O)OC)CCCCC=C12	nt	-3.5%	nt	nt	-0.5	nt
COC(=O)c1cc2c(-c3ccccc3)c(C)c3ccccn3c-2c1C(=O)OC	14.1µM*	-17.1%	14.1µM*	?	0.6	44.7µM*
CC(=O)Nc1cccc(C(=O)OCC(=O)NC(=O)C2CCCCC2)c1	nt	nt	nt	61.3%	nt	-6.4%
CC(=O)OC[C@H]1O[C@@](COC(C)=O)(O[C@H]2O[C@H](COC(C)=O)[C@@H](OC(C)=O)[C@H](OC(C)=O)[C@H]2OC(C)=O)[C@@H](OC(C)=O)[C@@H]1OC(C)=O	nt	nt	8.5%[12.7 µM]	nt	nt	nt
CC(C)(C)C1c2[nH]c3ccccc3c2CCN1CCCn1cccn1 (stereo not given)	-18.5%	-4.1%	-27.7%	24.4%	9.9	-28.5%
S=c1[nH]nc(-c2cccnc2)n1/N=C/c1ccc(Br)s1	-36.2%	?	?	55.6%	6.3	5.62µM*
O=C(Oc1ccccc1/C=C\C(=O)c1cc2ccccc2o1)c1ccccc1	-36.9%	-10.9%	?	-0.8%	-6.1	-31.9%
CCOC(=O)c1ccc(N2N=C(C)/C(=C/C=C/c3ccco3)C2=O)cc1	6.31µM*	-7.5%	?	?	-11.1	?
CC1CCCN(c2nc(NCc3ccco3)nc(N)c2[N+](=O)[O-])C1 (stereo not given)	50.1µM*	1.7%	?	?	11.7	?
COc1ccc(/C=N/N2CCN(Cc3ccccc3)CC2)cc1	?	4.9%	-9.5%[59 µM]	?	-2.8	?
Cc1cc(-c2ccc(S(=O)(=O)Nc3cccc(C)c3C)s2)on1	0.7%	nt	-3.6%[59 µM]	35.1%	nt	4.2%
COC(=O)c1cc(NS(=O)(=O)c2ccc(NCc3cccnc3)c([N+](=O)[O-])c2)cc(C(=O)OC)c1	-2.4%	-1.6%	-10.0%[59 µM]	15.8%	-6.9	-12.2%
O=C1CCc2cc(NS(=O)(=O)c3ccccc3)cc3c2N1CC3	8.1%	-8.1%	4.0%[2.33 µM]	23.1%	-3.4	-13.1%
Nc1cc(-c2ccccc2)ccc1O	?	21.2µM*	22.4µM*	-21.9%	-9.4	?
Cc1ccc(NC(=O)C2(C)CCCN(C(C)C)C2)cc1C (stereo not given)	nt	1.1%	nt	nt	-7.0	nt

Screens (PubChem BioAssay)
